These results are taken from ChEMBL document CHEMBL1961873, “Compounds: GSK PKIS; Assays: Nanosyn kinase panel” (2012).

Test [1] deals with 5'-AMP-activated protein kinase catalytic subunit alpha-2 (Homo sapiens) (UniProt P54646). The conditions noted are these: at 1 µM.
In test [2] the target is T1, NUAK family SNF1-like kinase 1 (Homo sapiens) (UniProt O60285).
T1 sequence (whole entry): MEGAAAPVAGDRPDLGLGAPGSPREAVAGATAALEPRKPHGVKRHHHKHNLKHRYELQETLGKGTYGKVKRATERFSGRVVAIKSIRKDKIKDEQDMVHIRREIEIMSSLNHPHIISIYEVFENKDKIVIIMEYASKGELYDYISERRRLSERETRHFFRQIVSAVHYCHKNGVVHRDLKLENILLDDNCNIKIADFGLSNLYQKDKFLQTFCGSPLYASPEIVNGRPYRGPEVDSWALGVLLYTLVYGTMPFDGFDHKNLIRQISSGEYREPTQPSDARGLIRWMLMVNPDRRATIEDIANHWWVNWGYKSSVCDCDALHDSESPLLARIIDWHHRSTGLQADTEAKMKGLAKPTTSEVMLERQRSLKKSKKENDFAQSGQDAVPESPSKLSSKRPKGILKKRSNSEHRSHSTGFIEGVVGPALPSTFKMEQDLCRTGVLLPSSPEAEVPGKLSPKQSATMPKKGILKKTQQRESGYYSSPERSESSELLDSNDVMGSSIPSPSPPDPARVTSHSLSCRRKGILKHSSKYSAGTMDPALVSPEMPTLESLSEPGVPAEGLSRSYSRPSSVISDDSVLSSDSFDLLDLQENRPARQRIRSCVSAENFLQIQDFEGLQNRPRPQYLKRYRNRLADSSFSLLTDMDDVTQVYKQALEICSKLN
To be noted: at 0.1 µM.

Test [3] concerns the target T1, NUAK family SNF1-like kinase 1 (Homo sapiens). To be noted: at 1 µM.
In test [4] the target is T2, Serine/threonine-protein kinase BRSK1 (Homo sapiens) (UniProt Q8TDC3).
T2 sequence (whole entry): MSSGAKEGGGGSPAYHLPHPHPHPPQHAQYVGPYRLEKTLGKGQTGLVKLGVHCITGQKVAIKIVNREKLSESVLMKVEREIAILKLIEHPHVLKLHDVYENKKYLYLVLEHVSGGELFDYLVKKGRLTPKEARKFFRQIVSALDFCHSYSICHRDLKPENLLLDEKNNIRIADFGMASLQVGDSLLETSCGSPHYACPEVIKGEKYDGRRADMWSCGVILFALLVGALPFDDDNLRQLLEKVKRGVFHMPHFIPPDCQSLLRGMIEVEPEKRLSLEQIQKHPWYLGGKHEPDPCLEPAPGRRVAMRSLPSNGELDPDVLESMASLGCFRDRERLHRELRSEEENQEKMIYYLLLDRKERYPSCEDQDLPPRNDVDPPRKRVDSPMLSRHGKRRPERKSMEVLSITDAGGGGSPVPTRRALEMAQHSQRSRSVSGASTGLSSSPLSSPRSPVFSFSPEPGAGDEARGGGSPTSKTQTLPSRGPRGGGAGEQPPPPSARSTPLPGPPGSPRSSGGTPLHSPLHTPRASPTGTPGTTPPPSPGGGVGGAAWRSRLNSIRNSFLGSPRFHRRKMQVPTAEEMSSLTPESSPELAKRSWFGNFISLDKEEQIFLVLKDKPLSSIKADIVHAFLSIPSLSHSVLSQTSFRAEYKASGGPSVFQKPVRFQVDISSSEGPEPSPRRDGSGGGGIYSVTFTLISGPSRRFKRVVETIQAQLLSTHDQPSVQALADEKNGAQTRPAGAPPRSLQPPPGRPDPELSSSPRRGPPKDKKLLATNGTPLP
The conditions noted are these: at 0.1 µM.

Test [5] has as its target T2, Serine/threonine-protein kinase BRSK1 (Homo sapiens). To be noted: at 1 µM.
Test [6] deals with T3, Serine/threonine-protein kinase BRSK2 (Homo sapiens) (UniProt Q8IWQ3).
T3 sequence (whole entry): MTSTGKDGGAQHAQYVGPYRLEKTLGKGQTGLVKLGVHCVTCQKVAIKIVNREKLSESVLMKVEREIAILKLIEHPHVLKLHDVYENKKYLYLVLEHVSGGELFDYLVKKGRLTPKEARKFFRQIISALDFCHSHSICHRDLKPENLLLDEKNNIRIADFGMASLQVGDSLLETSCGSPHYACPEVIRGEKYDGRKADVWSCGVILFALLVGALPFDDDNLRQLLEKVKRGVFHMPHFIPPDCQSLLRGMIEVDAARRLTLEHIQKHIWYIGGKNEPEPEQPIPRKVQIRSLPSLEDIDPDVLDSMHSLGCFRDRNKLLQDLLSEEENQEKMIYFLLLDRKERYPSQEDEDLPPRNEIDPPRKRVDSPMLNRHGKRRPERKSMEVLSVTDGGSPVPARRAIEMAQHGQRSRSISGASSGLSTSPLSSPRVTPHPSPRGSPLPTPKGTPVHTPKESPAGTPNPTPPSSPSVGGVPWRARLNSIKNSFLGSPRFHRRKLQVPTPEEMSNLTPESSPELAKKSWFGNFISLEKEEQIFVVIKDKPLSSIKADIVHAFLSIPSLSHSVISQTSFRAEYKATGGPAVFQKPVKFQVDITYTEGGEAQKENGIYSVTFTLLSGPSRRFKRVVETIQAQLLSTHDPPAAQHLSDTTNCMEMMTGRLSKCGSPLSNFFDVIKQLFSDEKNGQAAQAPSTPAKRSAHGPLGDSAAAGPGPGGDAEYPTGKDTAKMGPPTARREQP
To be noted: at 0.1 µM.

The target of test [7] is T3, Serine/threonine-protein kinase BRSK2 (Homo sapiens). To be noted: at 1 µM.
Test [8] has as its target Calcium/calmodulin-dependent protein kinase type 1D (Homo sapiens) (UniProt Q8IU85). The conditions noted are these: at 0.1 µM.
Test [9] shares this target. To be noted: at 1 µM.
Test [10] addresses Calcium/calmodulin-dependent protein kinase type II subunit alpha (Homo sapiens) (UniProt Q9UQM7). The conditions noted are these: at 0.1 µM.
The target is the same in test [11]. To be noted: at 1 µM.
Test [12] addresses Calcium/calmodulin-dependent protein kinase type II subunit delta (Homo sapiens) (UniProt Q13557). To be noted: at 0.1 µM.
Test [13] shares this target. To be noted: at 1 µM.
The target of test [14] is T4, Calcium/calmodulin-dependent protein kinase type IV (Homo sapiens) (UniProt Q16566).
T4 sequence (whole entry): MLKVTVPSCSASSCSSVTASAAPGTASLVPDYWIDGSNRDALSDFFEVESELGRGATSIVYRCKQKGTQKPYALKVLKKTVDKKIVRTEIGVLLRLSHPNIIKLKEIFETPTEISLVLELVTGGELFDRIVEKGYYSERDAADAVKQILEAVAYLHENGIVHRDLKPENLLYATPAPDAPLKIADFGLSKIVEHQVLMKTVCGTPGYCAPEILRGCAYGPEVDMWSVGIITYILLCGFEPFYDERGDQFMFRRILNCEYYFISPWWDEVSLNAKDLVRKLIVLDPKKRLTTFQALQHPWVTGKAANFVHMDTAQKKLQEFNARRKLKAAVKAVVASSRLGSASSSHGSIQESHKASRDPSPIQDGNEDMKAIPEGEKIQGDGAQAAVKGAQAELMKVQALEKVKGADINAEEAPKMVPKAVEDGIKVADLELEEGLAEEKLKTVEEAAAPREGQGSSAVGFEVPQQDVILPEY
The conditions noted are these: at 0.1 µM.

Test [15] has as its target T4, Calcium/calmodulin-dependent protein kinase type IV (Homo sapiens). The conditions noted are these: at 1 µM.
Test [16] deals with T5, Serine/threonine-protein kinase Chk1 (Homo sapiens) (UniProt O14757).
T5 sequence (whole entry): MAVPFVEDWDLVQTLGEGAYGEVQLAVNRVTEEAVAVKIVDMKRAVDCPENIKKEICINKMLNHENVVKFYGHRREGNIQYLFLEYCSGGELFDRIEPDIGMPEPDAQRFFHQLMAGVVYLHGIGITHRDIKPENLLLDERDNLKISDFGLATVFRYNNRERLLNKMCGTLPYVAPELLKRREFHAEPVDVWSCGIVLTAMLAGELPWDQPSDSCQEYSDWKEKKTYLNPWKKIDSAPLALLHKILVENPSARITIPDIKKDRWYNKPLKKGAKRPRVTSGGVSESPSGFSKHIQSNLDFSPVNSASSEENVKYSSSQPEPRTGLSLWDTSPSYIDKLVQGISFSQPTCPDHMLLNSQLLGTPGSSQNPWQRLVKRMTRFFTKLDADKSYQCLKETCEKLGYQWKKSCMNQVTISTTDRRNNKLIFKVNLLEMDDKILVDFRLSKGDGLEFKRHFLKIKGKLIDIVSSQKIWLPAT
The conditions noted are these: at 0.1 µM.

Test [17] concerns the target T5, Serine/threonine-protein kinase Chk1 (Homo sapiens). The conditions noted are these: at 1 µM.
The target in test [18] is Serine/threonine-protein kinase Chk2 (Homo sapiens) (UniProt O96017). To be noted: at 0.1 µM.
The target is the same in test [19]. To be noted: at 1 µM.
Test [20] deals with Death-associated protein kinase 1 (Homo sapiens) (UniProt P53355). To be noted: at 0.1 µM.
Sequence of Death-associated protein kinase 1 (Homo sapiens) (P53355 whole entry, looked up): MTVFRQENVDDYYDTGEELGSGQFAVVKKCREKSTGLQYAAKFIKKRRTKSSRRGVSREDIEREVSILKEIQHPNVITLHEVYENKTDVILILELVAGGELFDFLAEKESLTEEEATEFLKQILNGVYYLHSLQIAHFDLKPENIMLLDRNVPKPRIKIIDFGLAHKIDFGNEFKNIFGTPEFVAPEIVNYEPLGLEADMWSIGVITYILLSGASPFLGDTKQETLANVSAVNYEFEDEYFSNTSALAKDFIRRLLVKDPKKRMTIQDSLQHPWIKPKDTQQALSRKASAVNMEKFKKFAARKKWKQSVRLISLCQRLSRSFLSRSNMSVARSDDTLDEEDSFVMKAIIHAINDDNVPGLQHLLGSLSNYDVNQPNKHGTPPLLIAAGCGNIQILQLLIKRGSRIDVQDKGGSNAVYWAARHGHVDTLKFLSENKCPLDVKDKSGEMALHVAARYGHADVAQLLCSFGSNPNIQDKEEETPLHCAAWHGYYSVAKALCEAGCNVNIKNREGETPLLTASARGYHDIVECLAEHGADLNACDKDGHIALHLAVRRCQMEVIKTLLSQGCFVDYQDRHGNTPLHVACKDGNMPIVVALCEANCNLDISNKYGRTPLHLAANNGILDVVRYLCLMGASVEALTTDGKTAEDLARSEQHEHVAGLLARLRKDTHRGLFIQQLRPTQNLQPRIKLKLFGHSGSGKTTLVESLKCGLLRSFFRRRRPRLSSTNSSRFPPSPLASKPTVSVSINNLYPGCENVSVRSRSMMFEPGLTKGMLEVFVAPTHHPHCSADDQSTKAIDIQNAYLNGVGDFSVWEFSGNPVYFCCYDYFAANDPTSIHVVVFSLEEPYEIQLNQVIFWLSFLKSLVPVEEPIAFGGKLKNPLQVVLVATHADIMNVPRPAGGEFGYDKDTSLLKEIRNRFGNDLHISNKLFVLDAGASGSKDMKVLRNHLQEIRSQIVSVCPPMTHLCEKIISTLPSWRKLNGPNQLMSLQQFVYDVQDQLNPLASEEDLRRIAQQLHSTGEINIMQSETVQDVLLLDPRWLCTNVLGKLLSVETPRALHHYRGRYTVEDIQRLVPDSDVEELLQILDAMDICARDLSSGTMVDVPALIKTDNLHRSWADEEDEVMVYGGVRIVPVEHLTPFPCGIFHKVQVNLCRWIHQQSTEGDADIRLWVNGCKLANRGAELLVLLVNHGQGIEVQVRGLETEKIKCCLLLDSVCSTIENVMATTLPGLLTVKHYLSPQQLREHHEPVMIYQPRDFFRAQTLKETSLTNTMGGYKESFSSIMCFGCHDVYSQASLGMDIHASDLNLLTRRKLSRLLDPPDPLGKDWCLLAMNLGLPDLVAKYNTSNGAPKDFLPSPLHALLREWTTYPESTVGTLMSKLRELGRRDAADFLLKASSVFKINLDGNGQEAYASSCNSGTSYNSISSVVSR

Sequence of 5'-AMP-activated protein kinase catalytic subunit alpha-2 (Homo sapiens) (P54646 whole entry, looked up): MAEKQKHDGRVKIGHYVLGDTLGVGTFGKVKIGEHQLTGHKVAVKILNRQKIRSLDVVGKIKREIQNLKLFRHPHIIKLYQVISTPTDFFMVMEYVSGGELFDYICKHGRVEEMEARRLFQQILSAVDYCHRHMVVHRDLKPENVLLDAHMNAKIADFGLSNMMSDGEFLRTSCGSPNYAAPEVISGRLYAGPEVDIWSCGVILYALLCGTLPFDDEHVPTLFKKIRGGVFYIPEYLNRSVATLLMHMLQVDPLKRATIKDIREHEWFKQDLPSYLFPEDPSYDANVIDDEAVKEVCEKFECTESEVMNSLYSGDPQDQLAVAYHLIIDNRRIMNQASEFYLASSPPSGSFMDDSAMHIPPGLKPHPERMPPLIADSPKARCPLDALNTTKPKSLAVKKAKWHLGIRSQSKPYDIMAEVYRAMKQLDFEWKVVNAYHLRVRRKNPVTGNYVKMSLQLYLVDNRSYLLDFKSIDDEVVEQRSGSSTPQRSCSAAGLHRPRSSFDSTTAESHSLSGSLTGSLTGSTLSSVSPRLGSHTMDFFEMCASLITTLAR
Sequence of Calcium/calmodulin-dependent protein kinase type 1D (Homo sapiens) (Q8IU85 whole entry, looked up): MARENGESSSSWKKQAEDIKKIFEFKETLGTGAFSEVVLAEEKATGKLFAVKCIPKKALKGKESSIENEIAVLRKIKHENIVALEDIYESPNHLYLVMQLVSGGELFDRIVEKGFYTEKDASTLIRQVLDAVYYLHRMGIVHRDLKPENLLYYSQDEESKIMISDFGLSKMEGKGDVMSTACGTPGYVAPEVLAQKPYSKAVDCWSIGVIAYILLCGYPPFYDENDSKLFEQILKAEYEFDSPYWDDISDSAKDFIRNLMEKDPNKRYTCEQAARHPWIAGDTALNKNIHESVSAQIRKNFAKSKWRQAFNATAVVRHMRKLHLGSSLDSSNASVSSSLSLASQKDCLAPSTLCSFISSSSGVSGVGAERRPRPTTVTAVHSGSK
Sequence of Serine/threonine-protein kinase Chk2 (Homo sapiens) (O96017 whole entry): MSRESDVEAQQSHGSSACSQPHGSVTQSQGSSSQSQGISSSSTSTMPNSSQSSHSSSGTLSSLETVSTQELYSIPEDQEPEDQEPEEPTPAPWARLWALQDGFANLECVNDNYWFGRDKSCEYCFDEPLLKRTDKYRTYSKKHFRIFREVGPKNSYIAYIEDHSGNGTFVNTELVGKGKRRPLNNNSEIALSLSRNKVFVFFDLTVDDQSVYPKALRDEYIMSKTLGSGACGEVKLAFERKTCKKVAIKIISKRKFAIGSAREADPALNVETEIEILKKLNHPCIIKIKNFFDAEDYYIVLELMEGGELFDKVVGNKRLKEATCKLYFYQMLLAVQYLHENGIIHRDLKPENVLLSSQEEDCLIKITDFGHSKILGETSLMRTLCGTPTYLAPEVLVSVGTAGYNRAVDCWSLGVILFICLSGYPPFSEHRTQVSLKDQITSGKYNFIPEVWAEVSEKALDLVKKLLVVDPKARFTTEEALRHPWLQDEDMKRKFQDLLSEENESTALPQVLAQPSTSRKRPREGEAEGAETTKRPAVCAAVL
Sequence of Calcium/calmodulin-dependent protein kinase type II subunit delta (Homo sapiens) (Q13557 whole entry): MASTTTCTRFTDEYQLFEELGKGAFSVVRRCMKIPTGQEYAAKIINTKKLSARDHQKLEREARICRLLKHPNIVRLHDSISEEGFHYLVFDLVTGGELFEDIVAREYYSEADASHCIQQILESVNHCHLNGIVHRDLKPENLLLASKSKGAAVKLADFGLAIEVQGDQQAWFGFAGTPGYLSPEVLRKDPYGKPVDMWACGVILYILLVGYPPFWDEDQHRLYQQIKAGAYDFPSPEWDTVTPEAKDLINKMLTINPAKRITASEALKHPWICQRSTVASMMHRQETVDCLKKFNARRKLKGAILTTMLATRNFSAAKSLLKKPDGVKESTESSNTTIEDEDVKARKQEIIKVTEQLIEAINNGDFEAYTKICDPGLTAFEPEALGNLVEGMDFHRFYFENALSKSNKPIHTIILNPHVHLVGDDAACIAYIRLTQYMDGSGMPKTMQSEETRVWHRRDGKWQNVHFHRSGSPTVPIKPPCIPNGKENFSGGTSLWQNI
Sequence of Calcium/calmodulin-dependent protein kinase type II subunit alpha (Homo sapiens) (Q9UQM7 whole entry): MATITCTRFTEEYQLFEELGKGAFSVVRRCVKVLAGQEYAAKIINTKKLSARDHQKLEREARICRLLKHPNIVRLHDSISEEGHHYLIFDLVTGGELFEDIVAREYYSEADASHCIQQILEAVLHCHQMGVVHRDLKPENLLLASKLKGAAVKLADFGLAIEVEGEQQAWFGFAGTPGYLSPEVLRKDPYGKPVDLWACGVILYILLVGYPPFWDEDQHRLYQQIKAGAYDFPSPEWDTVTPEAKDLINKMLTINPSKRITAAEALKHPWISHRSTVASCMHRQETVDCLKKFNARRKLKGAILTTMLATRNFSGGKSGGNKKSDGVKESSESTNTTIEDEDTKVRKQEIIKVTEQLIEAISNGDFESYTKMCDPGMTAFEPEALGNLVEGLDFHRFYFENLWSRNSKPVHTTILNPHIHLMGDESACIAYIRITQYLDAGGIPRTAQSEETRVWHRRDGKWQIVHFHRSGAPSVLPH

Consider `CCc1cccc(CC)c1/C=C/c1cncc(C(=O)NC)c1`, for which the inhibition came out at 2.36% in [1]; 1.6% in test [2]; 6.57% in test [3]; 1.79% in [4]; 0.96% in [5]; 0.46% in [6]. Besides, the inhibition in test [7] was determined as 0.3%; in test [8], 0.62%; in test [9] it was 1.99%; in test [10] it was 3.18%; in test [11], 3.51%; in test [12], 2.92%. The inhibition worked out at 2.2% in test [13]; 1.05% in [14]; 13.9% in test [15]; 3.68% in test [16]; 2.13% in [17]; 1.58% in [18]. For the same compound, the inhibition in [19] worked out at 1.85%; in [20] it was 2.61%.

For `COc1cccc(-n2cnc3c(N/N=C/c4ccncc4)ncnc32)c1`, the inhibition in test [1] was 1.47%; in test [2], 2.39%; in [3], 22.3%; in test [4], -0.01%; in test [5], 4.34%; in [6] it was -0.23%. Besides, the inhibition is 6.3% in test [7]; 0.54% in [8]; -0.39% in test [9]; 0.58% in test [10]; 1.18% in test [11]; -1.07% in test [12]. For the same compound, the inhibition in [13] is -1.61%; in test [14] it was -2.88%; in [15], -5.3%; in [16] it was 0.34%; in [17], 0.31%; in [18], -0.94%. Further, the inhibition in test [19] was -0.32%; in test [20] it was -0.67%.

As to `COc1cc(C)c(N(C)C(=O)CN(C)C)cc1Nc1nc(Nc2cccc(F)c2C(N)=O)c2cc[nH]c2n1`, the inhibition in [1] was 3.07%; in [2], 0.7%; in test [3], 4.1%; in test [4] it was 0.88%; in test [5], -0.02%; in test [6], 0.05%. Further, the inhibition in test [7] worked out at 0.83%; in [8], 1.27%; in test [9], 2.67%; in [10], 3.48%; in test [11], 4.38%; in [12], 3.09%. In addition, the inhibition in test [13] is 3.38%; in [14] it was 1.4%; in test [15] it was 4.78%; in [16], -4.87%; in test [17] it was -0.94%; in test [18], 2.55%. Also, the figures for the inhibition in test [19] and in test [20] were 8.44% and 0.19%, respectively.
